Records with an inconclusive call do not appear. Some structures have more than one record in an assay (separate samples or runs), and their calls can disagree. Activity calls are given as the source filed them. Calls come from the whole dose curve; as a rule, active = well fitted inhibition curve with a large enough effect; inconclusive = small, poorly fitted or top-dose-only effect; inactive = flat fitted curve, though single readings scatter. Where a SMILES comes first, the peptide text is derived from it. Bridges are numbered along the chain shown (N, C = ends). [ ]: non-standard residue; d: D form. The star is where a group is joined. X2 = CC[C@H](C)CCCCC(=O)*; Dab = NCC[C@H](N)C(=O)O
Test system: not listed separately
Assay: Drug repurposing screens with cells derived from glioblastoma tumor samples (AID 1345199); note: nearly all actives have a fitted effect of over 40% in size
Details: GBM patient neurospheres viability, ATP luminescence, 48 h; tumour line A
Summary of the method: (§1)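 Four patient lines of CD133+ GBM neurospheres were screened at several concentrations; hits were retested in those lines plus three slower-growing GBM lines, using 48-hour treatment and ATP-based viability.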
% is set by controls: 0 for no effect and ±100 for the full control effect; potency is the fitted concentration of half-maximal effect.

| SMILES | Potency |
| --- | --- |
| CC(C)(S)C(=O)N[C@@H](CS)C(=O)O | 39.8 µM (active) |
| CCCOc1ccc2nc(NC(=O)OC)sc2c1 | 8.91 µM (active) |
| CCC(=O)OCC(=O)[C@@]1(OC(=O)CC)[C@H](C)C[C@H]2[C@@H]3CCC4=CC(=O)C=C[C@]4(C)[C@@]3(F)[C@@H](O)C[C@@]21C | 17.8 µM (active) |
| COc1ccc(C(=O)Nc2ccccc2CCC2CCCCN2C)cc1 (stereo not drawn) | 10 µM (active) |
| CCCCCCCCCCCCCCCC(=O)OC/C=C(C)/C=C/C=C(C)/C=C/C1=C(C)CCCC1(C)C | 20 µM (active) |
| CCOc1ccc(N=C(C)Nc2ccc(OCC)cc2)cc1 | 11.2 µM (active) |
| COc1ccc(CCNCC(O)COc2cccc(C)c2)cc1OC (stereo not drawn) | 11.2 µM (active) |
| Cc1ccc(C2(O)CCN(CCCC(=O)c3ccc(F)cc3)CC2)cc1 | 6.31 µM (active) |
| C[C@@H]1C[C@H]2C3C[C@H](F)C4=CC(=O)C=CC4(C)[C@@]3(F)[C@@H](O)CC2(C)[C@@]1(O)C(=O)COC(=O)C(C)(C)C (stereo partly drawn) | 12.6 µM (active) |

Test system: astro (control astrocytes)
Assay: as above
Details: viability, ATP luminescence, 48 h; series mostly up to 45.9 µM; activity, negative = cell killing: at the top concentration
Summary of the method: as §1

| SMILES | activity, negative = cell killing | Potency |
| --- | --- | --- |
| CCC(CN)CC(C)CCNCC(O)CNCC(C)CC(CC)CN (stereo not drawn) | -4.63% (inactive) |  |
| C=C1CC2C3CCC4=CC(=O)C=C[C@]4(C)[C@@]3(F)[C@@H](O)C[C@]2(C)[C@@]1(O)C(=O)COC(C)=O (stereo partly drawn) | -10.7% (inactive) |  |
| O=C1O[C@H]2[C@H](O)[C@@H]1OC(O)[C@H]2O (stereo partly drawn) | -11.8% (inactive) |  |
| O=C(Cn1cnnn1)N[C@@H]1C(=O)N2C(C(=O)O)=C(CSc3nncs3)CS[C@H]12 |  | inactive |
| CN1CC(O)c2cc(N=NC(N)=O)c(O)cc21 (stereo not drawn) | -16.1% (inactive) |  |
| O=C(Nc1ccc(/C=C/c2ccc(NC(=O)c3cc(S(=O)(=O)O)c4cccnc4c3O)cc2S(=O)(=O)O)c(S(=O)(=O)O)c1)c1cc(S(=O)(=O)O)c2cccnc2c1O | -2.1% (inactive) |  |
| COc1ccc(CNCC(O)COc2ccc3[nH]c(=O)ccc3c2)cc1OC (stereo not drawn) | -8.7% (inactive) |  |
| O=C(O)[C@@H](O)[C@H](O)[C@H](O)[C@@H](O)C(=O)O (tested in a mixture with another compound) | -2.61% (inactive) |  |
| CC(=O)O[C@H]1CC[C@@]2(C)C(=CC[C@H]3[C@@H]4CC[C@H](C(C)=O)[C@@]4(C)CC[C@@H]32)C1 | -16.3% (inactive) |  |
| CC(C)(S)C(=O)N[C@@H](CS)C(=O)O |  | inactive |
| O=c1[nH]cnc2[nH]cc(CN3CCCCC3)c12 | 3.96% (inactive) |  |
| CCCOc1ccc2nc(NC(=O)OC)sc2c1 |  | 6.31 µM (active) |
| O=C(O)c1ccccc1[O-].O=C(O)c1ccccc1[O-].[Zn+2] | -10.1% (inactive) |  |
| CCC(=O)OCC(=O)[C@@]1(OC(=O)CC)[C@H](C)C[C@H]2[C@@H]3CCC4=CC(=O)C=C[C@]4(C)[C@@]3(F)[C@@H](O)C[C@@]21C | -3.88% (inactive) |  |
| CN[C@@H]1CCc2[nH]c3ccc(C(N)=O)cc3c2C1 | -1.37% (inactive) |  |
| COc1ccc(C(=O)Nc2ccccc2CCC2CCCCN2C)cc1 (stereo not drawn) | -9.19% (inactive) |  |
| CCCCCCCCCCCCCCCC(=O)OC/C=C(C)/C=C/C=C(C)/C=C/C1=C(C)CCCC1(C)C | -9.19% (inactive) |  |
| O=C(O)CC(O)(CC(=O)O)C(=O)O | -13.9% (inactive) |  |
| CCCCC(=O)O |  | inactive |
| CN(C(=O)CO)c1c(I)c(C(=O)NCC(O)CO)c(I)c(C(=O)NCC(O)CO)c1I (stereo not drawn) | -9.82% (inactive) |  |
| CC(=O)OCC(=O)[C@@]1(O)[C@H](C)C[C@H]2[C@@H]3C[C@H](F)C4=CC(=O)C=C[C@]4(C)[C@H]3[C@@H](O)C[C@@]21C | -4.29% (inactive) |  |
| C[C@]12CC[C@@H]3c4ccc(OS(=O)(=O)O)cc4CC[C@H]3[C@@H]1CCC2=O | -10.2% (inactive) |  |
| COc1cc(C[C@@H]2NCCc3cc(O)c(O)cc32)cc(OC)c1OC | -13.8% (inactive) |  |
| CC[C@H](C)CCCCC(=O)N[C@@H](CCN)C(=O)N[C@H](C(=O)N[C@@H](CCN)C(=O)N[C@H]1CCNC(=O)[C@H]([C@@H](C)O)NC(=O)[C@H](CCN)NC(=O)[C@H](CCN)NC(=O)[C@H](CC(C)C)NC(=O)[C@@H](CC(C)C)NC(=O)[C@H](CCN)NC1=O)[C@@H](C)O (X2-[Dab]T[Dab][Dab][Dab][dL]L[Dab][Dab]T; lactam 4-C) | -8.5% (inactive) |  |
| CC(C)(C)NC(=O)[C@H]1CC[C@H]2[C@@H]3CC=C4C=C(C(=O)O)CC[C@]4(C)[C@H]3CC[C@]12C | -22.2% (inactive) |  |
| CCOc1ccc(N=C(C)Nc2ccc(OCC)cc2)cc1 | -14.7% (inactive) |  |
| COc1ccc(CCNCC(O)COc2cccc(C)c2)cc1OC (stereo not drawn) | -4.43% (inactive) |  |
| C=CS(=O)(=O)O | -8.49% (inactive) |  |
| Cc1ccc(C2(O)CCN(CCCC(=O)c3ccc(F)cc3)CC2)cc1 | -14.4% (inactive) |  |
